Compound activity from PubChem.
GALR2 agonist = GALR2 receptor agonists, primary screen, cell-based; Galanin receptor type 2 (Homo sapiens), O43603; GALR2-expressing cells, agonist activation read-out; activation, % (no concentration beside the values); 140,000 compounds, 0.48% hits; AID 803, 2007; in the data active = activation above about 5%, passing the limit was not always enough;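 also: 0% = vehicle buffer wells and 100% = reference agonist at full effect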
S1P2 ag = S1P2 receptor agonists, primary screen, cell-based | Sphingosine 1-phosphate receptor 2 (Homo sapiens), O95136 | 97,000 compounds, 0.46% hits | activation, % at 4.5 µM | S1P2-expressing cell line, agonist reporter read-out; in the data active = activation above about 16%;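 also: 0% = vehicle low control and 100% = maximal reference agonist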
Target sequence (O95136 whole entry, looked up): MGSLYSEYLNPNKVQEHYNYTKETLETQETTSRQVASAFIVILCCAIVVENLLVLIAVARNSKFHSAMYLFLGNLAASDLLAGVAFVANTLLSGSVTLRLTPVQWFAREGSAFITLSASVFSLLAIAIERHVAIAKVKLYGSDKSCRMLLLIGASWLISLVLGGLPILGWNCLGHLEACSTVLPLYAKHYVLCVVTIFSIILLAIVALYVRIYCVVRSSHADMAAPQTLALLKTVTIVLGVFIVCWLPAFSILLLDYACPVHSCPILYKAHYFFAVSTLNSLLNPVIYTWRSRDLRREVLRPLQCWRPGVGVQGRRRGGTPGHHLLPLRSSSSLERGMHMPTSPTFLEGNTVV
GALR2 antag = GALR2 antagonists in receptor-expressing cells, primary screen; inhibition, % at 4 µM; 140,000 compounds, 0.39% hits; antagonist mode; Galanin receptor type 2 (Homo sapiens), O43603; in the data active = inhibition above about 27%;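 also: cells stimulated with galanin 1-16 at roughly its EC80; 0% = agonist challenge control and 100% = basal control without agonist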
Calb biofilm kill = clotrimazole potentiators killing Candida biofilms, primary screen, with clotrimazole, Alamar Blue; C. albicans biofilm + clotrimazole; inhibition, % at 6 µM; 85,000 compounds, 0.14% hits;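 active = inhibition above 20%; inactive = inhibition below 20%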;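 also: preformed 24 hr biofilms exposed to compound for 48 hr; 0% = biofilm without compound and 100% = blank killed by clotrimazole plus chlorhexidine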
S1P2 antag = human S1P2 receptor antagonists, primary screen, cell-based; 97,000 compounds, 0.21% hits; inhibition, % at 5 µM; cell-based S1P2 antagonist assay, inhibition at 5 uM; in the data active = inhibition above about 45%;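 also: CRE beta-lactamase reporter cells expressing human S1P2 stimulated with S1P; 0% = agonist at EC80 alone and 100% = agonist plus reference antagonist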
Phagocytosis inh = inhibitors of macrophage phagocytosis, primary screen, imaging, J774A.1 cells, IgG beads | J774A.1 macrophage IgG-bead phagocytosis | inhibition, % at 5 µM | 110,000 compounds, 0.07% hits;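 active = inhibition above the mean of the plate negative controls plus 5 SD, cut at about 13% in these data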;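 also: phagocytic index as fraction of beads internalized from green versus red external bead signal; plate controls were DMSO negative control for no effect and cytochalasin-D positive control for full effect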
* marks the source's active call; other numbers are inactive results; nt = no result shown; [ ] = remark or other dose. Shown are actives, neighbours in structure and some others; about 1.3% of the full set was active somewhere.

SMILES | GALR2 agonist | S1P2 ag | GALR2 antag | Calb biofilm kill | S1P2 antag | Phagocytosis inh
CCN(CC)CCCNc1cc2n(c(=O)n1)CCc1cc(OC)c(OC)cc1-2 | -6 | -5 | 7 | 1 | -7 | 1
CCC(=O)Nc1c2c(nn1-c1cccc(Cl)c1)CSC2 | -1 | nt | -2 | 0 | nt | nt
CCCCS(=O)(=O)/C=C\C=C/S(=O)(=O)CCCC | -4 | -6 | 104* | 2 | 97* | 4
COc1ccc(NC(=O)COC(=O)c2cc(OC)c(OC)cc2NC(=O)c2ccco2)cc1OC | 0 | 18* | 0 | nt | -20 | 2
Cc1cccc(-c2nnc3sc(-c4ccccc4C)nn23)c1 | 2 | nt | 9 | -4 | nt | -1
COc1ccc(CC(=O)Nc2cccc(-c3nnc(-c4cccc(C)c4)o3)c2)cc1OC | -1 | nt | 28* | 2 | nt | 0
COC(=O)c1sc2cc(C(F)(F)F)cnc2c1-c1cccnc1 | -1 | -1 | -4 | nt | -5 | 0
CCN1CCN(C(=O)c2ccc(CS(=O)(=O)Cc3ccccc3F)o2)CC1 | -1 | -6 | -8 | 7 | 2 | nt
O=C(NCCNC1CCN(Cc2ccccc2)CC1)c1cccs1 | -2 | -5 | -1 | nt | 12 | -1
Cc1ccc2nc(-c3ccc(SCC(=O)Nc4nc(C)cs4)nc3)[nH]c2c1 | 0 | nt | 10 | nt | nt | -1
COc1cc2c(cc1OC)C1=C(C#N)CN(C3CCCCC3)CN1CC2 | -1 | 20* | -1 | 12 | -49 | 0
CCC(=O)NNc1ncnc2ccccc12 | -2 | nt | -3 | nt | nt | -16
COc1cccc(Nc2nc(-c3ccc4c(c3)OCCO4)cs2)c1 | -3 | 41* | -2 | 2 | 1 | -3
CC(=O)c1c(C)[nH]c(C(=O)OCC(=O)Nc2cc(Cl)ccc2[N+](=O)[O-])c1C | -1 | nt | 25 | nt | nt | -4
COc1ccccc1CCNCc1ccc(OC)c(OCc2ccccc2)c1 | -1 | -5 | 18 | nt | 48* | 0
COc1ccc(C(=O)N=C2CCC(C#N)=C3c4cc(OC)c(OC)cc4CCN23)cc1 | 3 | nt | 14 | nt | nt | -9
CC(C)(C)N(Cc1ccccc1)C(=O)CSc1nc2ccccc2c(=O)[nH]1 | -1 | -2 | 1 | 8 | 2 | -2
Cc1ccc(-n2ncc3c(N4CCCC4)ncnc32)c(C)c1 | -3 | -1 | -4 | 10 | 1 | nt
COCC(=O)N(Cc1cc2cc(OC)ccc2[nH]c1=O)c1ccccc1 | -1 | -2 | -4 | 8 | -13 | -1
S=C(Nc1cccc(Br)c1)c1ccccc1 | -2 | nt | 15 | nt | nt | 0
COc1ccc(CCN2CC(C#N)=C3c4cc(OC)c(OC)cc4CCN3C2)cc1OC | -1 | 24* | -3 | 10 | -37 | 0
O=C(CSc1ccc(Cl)cc1)NCC1CCCO1 (stereo not drawn) | 0 | -6 | -2 | 65* | -20 | 0
CCCCCC(=O)N1CC2(CC(c3cccc(NC(=O)c4ccccc4)c3)=NO2)C[C@@H]1C(N)=O (stereo partly drawn) | -3 | -11 | -4 | nt | 0 | 1
CC(C)Oc1ccc(Br)cc1/C=N\NC(N)=S | 0 | nt | 8 | nt | nt | nt
COc1ccccc1C(=O)n1nc(-c2cccnc2)nc1N | -3 | nt | 15 | 6 | nt | 0
SMILES | GALR2 agonist | S1P2 ag | GALR2 antag | Calb biofilm kill | S1P2 antag | Phagocytosis inh
Cc1ccc(-c2nn3c(C)nnc3s2)cc1NC(=O)c1ccc(-c2ccc(Cl)cc2Cl)o1 | 6.8* | nt | -3 | 12 | nt | -1
Cc1ccc(S(=O)(=O)Nc2cc(-c3nn(C)c(=O)c4ccccc34)ccc2N2CCOCC2)cc1 | -1 | 17* | 1 | 1 | -48 | -1
CCCNC(=O)N1CCN(S(=O)(=O)c2ccc(C)c(C)c2)CC1 | -4 | -5 | 4 | 20* | -1 | nt
COc1ccccc1/C=C1\SC(=S)N(CCC(=O)NC2=NCCS2)C1=O | -1 | nt | -4 | nt | nt | -4
CC(=O)NCCn1c(SCc2cc(=O)n3cc(Cl)ccc3n2)nc2ccccc2c1=O | -2 | 22* | 3 | nt | -37 | -1
N#Cc1c(N2CCOCC2)nc(-c2ccco2)c2c1CCCC2 | 4 | -1 | -12 | 9 | 7 | -1
CC(C)CCNc1nc(-c2ccco2)c2c(c1C#N)CCCC2 | 10 | 37* | 0 | 6 | -50 | 0
COc1ccc(Cc2nnc(-c3cccc(C)c3)o2)cc1OC | -1 | nt | 4 | 24* | nt | nt
c1ccc(C(c2ccccc2)N2CCN(c3nc4ccccc4n4cnnc34)CC2)cc1 | 0 | 24* | -1 | -1 | 29 | 1
CN(C)c1ccc(-c2nn3c(-c4ccc(Cl)cc4Cl)nnc3s2)cc1 | 6.0* | nt | -1 | 5 | nt | -5
CNC(=O)c1cc2c(=O)n3cc(C)ccc3nc2n(C(C)C)c1=N | 16* | 18* | 0 | -3 | -18 | 0
COc1cc2c(cc1OC)-c1cc(NC3CCCCCC3)nc(=O)n1CC2 | -1 | 42* | -11 | -1 | -44 | 0
COc1ccc(Nc2nc(N3CCCCC3)c3ccccc3n2)cc1 | 0 | -5 | 19 | nt | 56* | nt
CCCn1c(=NC(=O)c2ccco2)c(C(=O)OCC)cc2c(=O)n3ccccc3nc21 | 2 | 7 | -3 | 10 | -51 | 0
CC1CCN(C(=O)c2ccc(S(=O)(=O)Cc3ccccc3F)c([N+](=O)[O-])c2)CC1 | -1 | nt | 19 | nt | nt | -4
CCOC(=O)N1CCC(n2c(SCC(=O)N3CCC(C)CC3)nc3ccccc3c2=O)CC1 | -1 | -3 | -10 | 24* | 4 | -1
CCOC(=O)N1CCC(n2c(SCC(=O)N3CCCC3)nc3ccccc3c2=O)CC1 | -1 | -9 | 3 | nt | 14 | nt
CCOC(=O)c1cc(CC)sc1NC(=O)c1cc(OC)c(OC)c(OC)c1 | -1 | 16* | -6 | 4 | -69 | 0
O=C(CSc1nnc2ccccn12)Nc1cccc(-c2nc3ccccc3s2)c1 | 5.7* | nt | 10 | nt | nt | nt
N#CC1=C(N)Oc2cc(O)ccc2C1c1ccccc1 (stereo not drawn) | -1 | nt | 0 | 7 | nt | -1
CCCCc1c(O)nc(SCC(=O)N2CCOCC2)[nH]c1=O | -1 | -4 | 14 | 10 | -8 | -1
COc1cc2c(cc1OC)-c1cc(OCc3cccnc3)nc(=O)n1CC2 | -1 | 23* | 2 | 6 | -36 | 1
O=C1C(=O)N(CNc2ccccn2)c2ccccc21 | -2 | -5 | -17 | nt | 4 | nt
COc1ccccc1N1CCN(c2cc(N3CCCC3)nc(C)n2)CC1 | -1 | -7 | 0 | nt | 13 | nt
Cc1ccc(-c2cc(C(F)F)nc(NCc3cccnc3)n2)cc1 | 5.0* | -7 | -6 | 10 | -12 | nt
Nc1nc(SCc2ccc([N+](=O)[O-])cc2)nc2nc3c(cc12)CCCC3 | 5.1* | nt | -4 | nt | nt | -6
O=C1c2ccccc2C(=O)N1Cc1nc2ccccc2c(=O)n1CCN1CCOCC1 | -3 | -4 | 5 | 1 | 18 | nt
